Activity calls are given as the source filed them.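 Rule for the calls: active = half-maximal potency of 10 µM or stronger, response changing by 30% or more across doses, valid fit; inactive = the rest.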

This experiment can be described thus: GST-GSH bead binding interference, SAR follow-up, counter-screen for Rab7 GTPase inhibitor project, biochemical, flow cytometry beads, round 2 (AID 602145). For orientation: The purpose of a counterscreen is to sort out artefacts and off-target activity.

With `CC(C)(C)C1Cc2c(sc(NC(=S)NC(=O)c3ccccc3)c2C(=O)O)CO1` (configuration not stated), the compound was classed as inactive. Turning to `O=C(NC(=S)Nc1sc2c(c1C(=O)O)CCOC2)c1ccccc1`, the outcome was inactive.

Take `CC1(C)Cc2c(sc(NC(=S)NC(=O)C3CCCCC3)c2C(=O)O)CO1`: the outcome was inactive. Take `COc1ccccc1C(=O)NC(=S)Nc1sc2c(c1C(=O)O)CC(C)(C)OC2`: the call was inactive. Then `Cc1ccc(C(=O)NC(=S)Nc2sc3c(c2C(=O)O)CC(C)(C)OC3)cc1`, with “inactive”; and `Cc1cccc(C(=O)NC(=S)Nc2sc3c(c2C(=O)O)CC(C)(C)OC3)c1`, with “inactive”; and `CCC1(C)Cc2c(sc(NC(=S)NC(=O)c3ccccc3)c2C(=O)O)CO1` (configuration not stated), with “inactive”. Then `CC1(C)Cc2c(sc(NC(=S)NC(=O)c3ccco3)c2C(=O)O)CO1`, with “inactive”.

As to `CC1(C)Cc2c(sc(NC(=S)NC(=O)c3cccs3)c2C(=O)O)CO1`, the compound was classed as inactive. Then `O=C(NC(=S)Nc1sc2c(c1C(=O)O)CC1(CCCC1)OC2)c1ccccc1`, with “inactive”.

On to `Cc1ccccc1C(=O)NC(=S)Nc1sc2c(c1C(=O)O)CC(C)(C)OC2`, for which the outcome was inactive.

Take `CC1(C)Cc2c(sc(NC(=S)NC(=O)c3ccc(F)cc3)c2C(=O)O)CO1`: the call was inactive.

The values above are taken from PubChem BioAssay AID602145 (NMMLSC, 2011).
